Laboratory results published in PubChem BioAssay AID1159580 (chemical genetic matrix, 2015).
In all, about 5,500 compounds went through this assay and about 2,000 (36%) were called active. Another 18% or so got no clear call; they are omitted. No stated cut-off is given here; in the data, active means normalized growth mostly below about 0.91 (no sharp cut-off); inconclusive means no clear call, values can overlap the other calls; inactive means mostly above about 0.92. This is one part of the list.

Assay: chemical genetic growth profiling, strain panel (AID 1159580);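 further: tested at 20 µM; growth read once vehicle control cultures reached saturation at 30 °C; 1 = growth at the plate median or of vehicle wells; lower values mean less growth of the strain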
Conditions: growth OD
[1] = S. cerevisiae deletion strains, locus YAR019C, strain CDC15, hits give low values
[2] = S. cerevisiae deletion strains, locus YBL105C, strain PKC1, hits give low values
[3] = S. cerevisiae deletion strains, locus YBR135W, strain CKS1, hits give low values
[4] = S. cerevisiae deletion strains, locus YBR136W, strain MEC1, hits give low values
[5] = S. cerevisiae deletion strains, locus YBR160W, strain CDC28, hits give low values
[6] = S. cerevisiae deletion strains, locus YDL017W, strain CDC7, hits give low values
[7] = S. cerevisiae deletion strains, locus YDL028C, strain MPS1, hits give low values
[8] = S. cerevisiae deletion strains, locus YDL101C, strain DUN1, hits give low values
[9] = S. cerevisiae deletion strains, locus YDL108W, strain KIN28, hits give low values
[10] = S. cerevisiae deletion strains, locus YDL132W, strain cdc53, hits give low values
[11] = S. cerevisiae deletion strains, locus YDL214C, strain PRR2, hits give low values
[12] = S. cerevisiae deletion strains, locus YDR052C, strain DBF4, hits give low values
[13] = S. cerevisiae deletion strains, locus YDR054C, strain cdc34, hits give low values
[14] = S. cerevisiae deletion strains, locus YDR226W, strain ADK1, hits give low values
[15] = S. cerevisiae deletion strains, locus YDR477W, strain SNF1, hits give low values
[16] = S. cerevisiae deletion strains, locus YER123W, strain YCK3, hits give low values
[17] = S. cerevisiae deletion strains, locus YER133W, strain GLC7, hits give low values
[18] = S. cerevisiae deletion strains, locus YFL009W, strain cdc4, hits give low values
[19] = S. cerevisiae deletion strains, locus YFL029C, strain CAK1, hits give low values
[20] = S. cerevisiae deletion strains, locus YFR003C, strain YPI1, hits give low values
[21] = S. cerevisiae deletion strains, locus YFR019W, strain FAB1, hits give low values
[22] = S. cerevisiae deletion strains, locus YFR028C, strain CDC14, hits give low values
[23] = S. cerevisiae deletion strains, locus YGR040W, strain KSS1, hits give low values
[24] = S. cerevisiae deletion strains, locus YGR052W, strain FMP48, hits give low values
[25] = S. cerevisiae deletion strains, locus YGR092W, strain DBF2, hits give low values
[26] = S. cerevisiae deletion strains, locus YHR030C, strain SLT2, hits give low values
[27] = S. cerevisiae deletion strains, locus YHR079C, strain IRE1, hits give low values
[28] = S. cerevisiae deletion strains, locus YHR082C, strain KSP1, hits give low values
[29] = S. cerevisiae deletion strains, locus YHR205W, strain SCH9, hits give low values
[30] = S. cerevisiae deletion strains, locus YIL147C, strain SLN1, hits give low values
[31] = S. cerevisiae deletion strains, locus YJL095W, strain BCK1, hits give low values
[32] = S. cerevisiae deletion strains, locus YJL128C, strain PBS2, hits give low values
[33] = S. cerevisiae deletion strains, locus YJL157C, strain FAR1, hits give low values
[34] = S. cerevisiae deletion strains, locus YJR016C, strain ILV3, hits give low values
[35] = S. cerevisiae deletion strains, locus YJR066W, strain TOR1 (second series), hits give low values
[36] = S. cerevisiae deletion strains, locus YJR066W, strain TOR1, hits give low values
[37] = S. cerevisiae deletion strains, locus YKL048C, strain ELM1, hits give low values
[38] = S. cerevisiae deletion strains, locus YKL067W, strain YNK1, hits give low values
[39] = S. cerevisiae deletion strains, locus YKL101W, strain HSL1, hits give low values
[40] = S. cerevisiae deletion strains, locus YKL193C, strain SDS22, hits give low values
[41] = S. cerevisiae deletion strains, locus YKL203C, strain TOR2, hits give low values
[42] = S. cerevisiae deletion strains, locus YLR113W, strain HOG1, hits give low values
[43] = S. cerevisiae deletion strains, locus YLR133W, strain CKI1, hits give low values
[44] = S. cerevisiae deletion strains, locus YLR403W, strain SFP1, hits give low values
[45] = S. cerevisiae deletion strains, locus YML070W, strain DAK1, hits give low values
[46] = S. cerevisiae deletion strains, locus YMR001C, strain CDC5, hits give low values
[47] = S. cerevisiae deletion strains, locus YMR205C, strain PFK2 (second series), hits give low values
[48] = S. cerevisiae deletion strains, locus YMR277W, strain FCP1, hits give low values
[49] = S. cerevisiae deletion strains, locus YNL006W, strain LST8, hits give low values
[50] = S. cerevisiae deletion strains, locus YNL020C, strain ARK1, hits give low values
[51] = S. cerevisiae deletion strains, locus YNL161W, strain CBK1, hits give low values
[52] = S. cerevisiae deletion strains, locus YNL183C, strain NPR1, hits give low values
[53] = S. cerevisiae deletion strains, locus YNL207W, strain RIO2, hits give low values
[54] = S. cerevisiae deletion strains, locus YNL222W, strain SSU72, hits give low values
[55] = S. cerevisiae deletion strains, locus YNL307C, strain MCK1 (second series), hits give low values
[56] = S. cerevisiae deletion strains, locus YOL078W, strain AVO1, hits give low values
[57] = S. cerevisiae deletion strains, locus YOL136C, strain PFK27, hits give low values
[58] = S. cerevisiae deletion strains, locus YOR061W, strain CKA2, hits give low values
[59] = S. cerevisiae deletion strains, locus YOR119C, strain RIO1, hits give low values
[60] = S. cerevisiae deletion strains, locus YOR231W, strain MKK1, hits give low values
[61] = S. cerevisiae deletion strains, locus YOR329C, strain SCD5, hits give low values
[62] = S. cerevisiae deletion strains, locus YPL031C, strain PHO85, hits give low values
[63] = S. cerevisiae deletion strains, locus YPL153C, strain RAD53, hits give low values
[64] = S. cerevisiae deletion strains, locus YPL204W, strain HRR25, hits give low values
[65] = S. cerevisiae deletion strains, locus YPL209C, strain IPL1, hits give low values
[66] = S. cerevisiae deletion strains, locus YPL256C, strain CLN2, hits give low values
[67] = S. cerevisiae deletion strains, locus YPR025C, strain CCL1, hits give low values
[68] = S. cerevisiae deletion strains, locus YPR106W, strain ISR1, hits give low values
[69] = S. cerevisiae deletion strains, locus YPR111W, strain DBF20, hits give low values
[70] = S. cerevisiae deletion strains, strain NNK1, hits give low values
[71] = S. cerevisiae deletion strains, strain TSCII, hits give low values
[72] = S. cerevisiae deletion strains, locus YAL013W, strain DEP1, hits give low values
[73] = S. cerevisiae deletion strains, locus YBR229C, strain ROT2, hits give low values
[74] = S. cerevisiae deletion strains, locus YDL134C, strain PPH21, hits give low values
[75] = S. cerevisiae deletion strains, locus YDR150W, strain NUM1, hits give low values
[76] = S. cerevisiae deletion strains, locus YEL061C, strain CIN8, hits give low values
[77] = S. cerevisiae deletion strains, locus YGR078C, strain PAC10, hits give low values
[78] = S. cerevisiae deletion strains, locus YHR087W, strain rtc3, hits give low values
[79] = S. cerevisiae deletion strains, locus YJR043C, strain POL32, hits give low values
[80] = S. cerevisiae deletion strains, locus YJR075W, strain HOC1, hits give low values
[81] = S. cerevisiae deletion strains, locus YLR039C, strain RIC1, hits give low values
[82] = S. cerevisiae deletion strains, locus YLR058C, strain SHM2 (second series), hits give low values
[83] = S. cerevisiae deletion strains, locus YLR085C, strain ARP6, hits give low values
[84] = S. cerevisiae deletion strains, locus YLR262C, strain YPT6, hits give low values
[85] = S. cerevisiae deletion strains, locus YML094W, strain GIM5, hits give low values
[86] = S. cerevisiae deletion strains, locus YMR219W, strain ESC1, hits give low values
[87] = S. cerevisiae deletion strains, locus YMR263W, strain SAP30, hits give low values
[88] = S. cerevisiae deletion strains, locus YMR307W, strain GAS1, hits give low values
[89] = S. cerevisiae deletion strains, locus YNL153C, strain GIM3, hits give low values
[90] = S. cerevisiae deletion strains, locus YNL298W, strain CLA4 (second series), hits give low values
[91] = S. cerevisiae deletion strains, locus YNL322C, strain KRE1, hits give low values
[92] = S. cerevisiae deletion strains, locus YNR030W, strain Alg12, hits give low values
[93] = S. cerevisiae deletion strains, locus YPL055C, strain LGE1, hits give low values
[94] = S. cerevisiae deletion strains, locus YPL241C, strain CIN2, hits give low values
[95] = S. cerevisiae deletion strains, locus YPR135W, strain CTF4, hits give low values

Measured: normalized growth

Cc1ccc(OCc2n[nH]c(=S)n2Cc2ccccc2)c2c1CCC2
active: [16] 0.609 | [21] 0.68 | [26] 0.283 | [28] 0.53 | [37] 0.782 | [39] 0.722 | [42] 0.698 | [55] 0.621 | [63] 0.609 | [66] 0.655
inactive: [1] 0.987 | [2] 0.988 | [3] 0.982 | [4] 0.98 | [5] 0.985 | [6] 0.987 | [7] 0.975 | [8] 0.994 | [9] 0.973 | [10] 0.99 | [11] 0.823 | [12] 0.995 | [13] 0.988 | [14] 0.988 | [15] 0.817 | [17] 0.841 | [18] 0.984 | [19] 0.992 | [20] 0.985 | [22] 0.984 | [23] 0.801 | [24] 0.647 | [25] 0.495 | [27] 0.619 | [29] 0.908 | [30] 0.967 | [31] 0.656 | [32] 0.955 | [33] 0.803 | [34] 0.986 | [35] 0.797 | [36] 0.73 | [38] 0.838 | [40] 0.988 | [41] 0.829 | [43] 0.793 | [44] 0.84 | [45] 0.752 | [46] 0.984 | [47] 0.847 | [48] 0.986 | [49] 0.998 | [50] 0.713 | [51] 0.99 | [52] 0.628 | [53] 0.988 | [54] 0.986 | [56] 0.985 | [57] 0.785 | [58] 0.751 | [59] 0.883 | [60] 0.677 | [61] 0.988 | [62] 0.746 | [64] 0.723 | [65] 0.984 | [67] 0.989 | [68] 0.992 | [69] 0.99 | [70] 1 | [71] 0.991

C=CCn1c(COc2c(Br)cc(C)c3c2CCC3)n[nH]c1=S
active: [76] 0.896 | [26] 0.544 | [81] 0.491 | [83] 0.558 | [84] 0.571 | [85] 0.841 | [87] 0.846 | [88] 0.324 | [90] 0.764 | [92] 0.874 | [94] 0.847 | [95] 0.612
inactive: [72] 0.968 | [73] 0.977 | S. cerevisiae deletion strains, locus YCL061C, strain MRC1, hits give low values 0.969 | [8] 0.975 | [74] 0.965 | [75] 0.857 | [77] 0.978 | [78] 1.01 | [79] 0.98 | [80] 0.992 | [82] 0.991 | [86] 0.988 | [89] 0.975 | [91] 0.991 | [93] 1.08

CSc1nnc(COc2ccc(C)c3c2CCC3)n1-c1ccccc1
inactive: [1] 0.982 | [2] 0.98 | [3] 0.986 | [4] 0.984 | [5] 0.984 | [6] 0.991 | [7] 0.991 | [8] 0.974 | [9] 0.992 | [10] 0.98 | [11] 0.96 | [12] 0.98 | [13] 0.976 | [14] 0.977 | [15] 0.972 | [16] 0.96 | [17] 0.941 | [18] 0.974 | [19] 0.981 | [20] 0.979 | [21] 0.978 | [22] 0.978 | [23] 0.962 | [24] 1.05 | [25] 0.948 | [26] 1.1 | [27] 1.05 | [28] 1.02 | [29] 0.972 | [30] 0.987 | [31] 1.03 | [32] 0.931 | [33] 0.968 | [34] 0.988 | [35] 0.934 | [36] 1.07 | [37] 0.964 | [38] 0.966 | [39] 0.964 | [40] 0.98 | [41] 1.04 | [42] 0.924 | [43] 0.979 | [44] 0.968 | [45] 0.966 | [46] 0.98 | [47] 0.974 | [48] 0.98 | [49] 0.98 | [50] 0.976 | [51] 0.982 | [52] 1.05 | [53] 0.979 | [54] 0.985 | [55] 0.968 | [56] 0.987 | [57] 0.963 | [58] 0.959 | [59] 0.992 | [60] 1.02 | [61] 0.987 | [62] 0.961 | [63] 0.959 | [64] 0.967 | [65] 0.983 | [66] 0.995 | [67] 0.984 | [68] 0.98 | [69] 0.97 | [70] 0.975 | [71] 0.974

Cc1ccc(OCc2nnc(SCC(=O)c3ccc(F)cc3)n2-c2ccccc2)c2c1CCC2
inactive: [72] 0.982 | [73] 0.987 | [8] 0.961 | [74] 0.982 | [75] 0.972 | [76] 0.982 | [77] 0.966 | S. cerevisiae deletion strains, locus YGR229C, strain SMI1, hits give low values 0.984 | [26] 0.964 | [78] 0.957 | S. cerevisiae deletion strains, locus YJL187C, strain SWE1, hits give low values 0.983 | [79] 0.969 | [80] 0.986 | [81] 0.968 | [82] 0.978 | [83] 0.957 | [84] 0.961 | [85] 0.947 | [86] 0.99 | [87] 0.982 | [88] 1.01 | S. cerevisiae deletion strains, locus YNL128W, strain TEP1, hits give low values 0.992 | [89] 0.989 | [90] 0.972 | [91] 0.993 | [92] 0.98 | S. cerevisiae deletion strains, locus YOL006C, strain TOP1, hits give low values 0.963 | [93] 0.956 | [94] 1.04 | [95] 0.867 | S. cerevisiae strains, strain wild type, hits give low values 0.971
